Screening results from PubChem BioAssay.
This is a sample that favours compounds with a hit; in the whole collection about 0.77% have one here.
Vif-A3G inh: qHTS for Inhibitors of Vif-A3G Interactions: qHTS; DNA dC->dU-editing enzyme APOBEC-3G (Homo sapiens), Q9HC16; HeLa A3G-eYFP + Vif (tagged APOBEC3G with the HIV-1 protein that degrades it), YFP fluorescence, overnight; Potency, µM (top dose mostly 46.1 µM), for inactives: at the top dose activity, negative = active, usual class: inhibitors; actives 0.076% (n = 410,000); AID 602310, 2012; further: potency means the concentration at half of the fitted maximal effect; on the % scale 0 is the no-effect control and ±100 the full control effect; nearly all actives have a fitted effect of over 60% in size
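Read-out is eYFP fluorescence (Ex 488/Em 500-530) from Vif-expressing HeLa A3G-eYFP cells; more signal means A3G escaped Vif-mediated degradation. Cells plated overnight, compound pinned in, incubated overnight at 37 deg C.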
Vif-APOBEC3F blk: qHTS for Inhibitors of Vif-A3F Interactions: qHTS. HeLa A3F-eYFP + Vif (tagged APOBEC3F with the HIV-1 protein that degrades it), YFP fluorescence increase. actives 0.2% (n = 390,000). Potency, µM (titrated, usually from 46.1 µM), for inactives: at the highest dose activity, negative = active; further: potency means the concentration at half of the fitted maximal effect; % of control where 0% means no effect; nearly all actives have a fitted effect of over 65% in size
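HeLa cells stably expressing Vif plus C-terminally eYFP-tagged A3F were seeded, incubated overnight at 37 deg C, dosed with compound, incubated overnight again at 37 deg C. Yellow fluorescence (Ex 488/Em 500-530) reported blocked Vif-mediated A3F-eYFP degradation.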
RGS12 GoLoco inh: qHTS Assay for Inhibitors of RGS12 GoLoco Motif Activity (Red Fluorophore); Gai1:RGS12 GoLoco peptide FP, rhodamine, 10 min; Potency, µM (highest dose often 61.6 µM), for inactives: top-dose activity, negative = inhibition, usual class: inhibitors; actives 0.44% (n = 230,000); AID 880, 2007; active means well fitted inhibition curve with a large enough effect, not every such curve was filed as active; inactive means no such curve, though single readings can be large or run the other way; further: potency means the concentration at half of the fitted maximal effect; on the % scale 0 is the no-effect control and ±100 the full control effect; nearly all actives have a fitted effect of over 30% in size
GCN5L2 inh: qHTS Assay for Inhibitors of GCN5L2. Histone acetyltransferase KAT2A (Homo sapiens), Q92830. GCN5L2 HAT assay, ThioGlo1 CoA-SH fluorescence. Potency, µM (doses to about 58.9 µM), without a hit: at the highest dose activity change, negative = inhibition, most hits filed as inhibitors. actives 0.21% (n = 390,000). AID 504327, 2011; further: potency means the concentration at half of the fitted maximal effect; on the % scale 0 is the no-effect control and ±100 the full control effect
Target sequence (Q92830 whole entry, looked up): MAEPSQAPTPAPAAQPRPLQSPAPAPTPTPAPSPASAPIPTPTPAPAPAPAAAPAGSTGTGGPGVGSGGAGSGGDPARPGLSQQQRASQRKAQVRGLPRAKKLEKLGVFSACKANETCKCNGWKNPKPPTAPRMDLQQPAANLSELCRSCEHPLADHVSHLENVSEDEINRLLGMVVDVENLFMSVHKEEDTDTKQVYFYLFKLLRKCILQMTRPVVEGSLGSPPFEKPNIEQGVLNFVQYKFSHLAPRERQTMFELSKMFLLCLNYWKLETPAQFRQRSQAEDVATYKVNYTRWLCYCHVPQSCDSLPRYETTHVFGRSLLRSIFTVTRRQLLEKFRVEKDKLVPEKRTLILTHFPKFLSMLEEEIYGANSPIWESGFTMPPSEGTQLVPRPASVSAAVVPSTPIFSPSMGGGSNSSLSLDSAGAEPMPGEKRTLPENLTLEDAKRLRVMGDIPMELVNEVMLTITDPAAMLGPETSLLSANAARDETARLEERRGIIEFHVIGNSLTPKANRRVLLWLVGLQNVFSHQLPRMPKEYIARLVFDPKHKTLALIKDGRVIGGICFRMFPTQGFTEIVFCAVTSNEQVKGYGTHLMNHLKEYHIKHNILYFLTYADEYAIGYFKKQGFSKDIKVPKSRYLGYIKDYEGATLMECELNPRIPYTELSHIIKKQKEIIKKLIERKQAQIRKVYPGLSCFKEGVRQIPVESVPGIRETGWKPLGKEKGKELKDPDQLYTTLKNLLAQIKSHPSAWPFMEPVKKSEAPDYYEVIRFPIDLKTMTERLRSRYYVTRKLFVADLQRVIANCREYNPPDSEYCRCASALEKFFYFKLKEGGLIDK
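GCN5L2 (20nM final) in 50mM HEPES, 0.1mM EDTA pH 7.5, 0.01% Tween-20 was preincubated 15 min at room temperature with compound, then given ThioGlo1 (50uM), H3(1-25) peptide (75uM) and acetyl-CoA (70uM); CoA-thiol fluorescence (Ex340/Em540) was read at 0 and 20 min.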
IL-2 act: qHTS of IL-2 Activators; IL-2 activation reporter assay, cell-based qHTS; stimulated with anti-CD3/CD4/CD28 beads; in transgenic mouse T cells; activation, % (series mostly up to about 46 µM); actives 0.065% (n = 360,000); AID 652025, 2013; in the data active means activation above about 50%; inconclusive means mostly about 30% to 49%; further: 0% is about no effect
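EGFP and DsRed fluorescence is measured by plate cytometry in unstimulated transgenic mouse T cells exposed to compound for 60 minutes, then stimulated 18 hours at 37 degrees C with anti-CD3/anti-CD4 beads plus anti-CD28.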
PKM2 act: qHTS Assay for Activators of Human Muscle isoform 2 Pyruvate Kinase; purified PKM2, Kinase-Glo ATP luminescence, activation; response scale: 0% is enzyme alone, no compound; Potency, µM (doses to about 57.5 µM), inactives show at the highest dose activation, actives largely listed as activators; actives 0.34% (n = 260,000); AID 1631, 2009; further: potency means the concentration at half of the fitted maximal effect; on the % scale 0 is the no-effect control and ±100 the full control effect; nearly all actives have a fitted effect of over 55% in size
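Purified hPK-M2 (>95% pure) converted ADP (0.1 mM final) to ATP with 0.5 mM PEP in 50 mM imidazole pH7.2, KCl, MgCl2, Tween 20, BSA; 1 h at room temperature. ATP detected by Kinase-Glo luminescence.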
* = called active by the depositor; ! = not active in a repeat; [ ] = another dose, or the depositor's remark. Unless noted, the call rests on the fitted dose curve; in most records, active means well fitted curve in the direction sought with a large enough effect; inconclusive means small, poorly fitted or top-dose-only effect, or another doubt; inactive means no such curve, though single readings can be large; an effect the other way counts as inactive or inconclusive.

Screening O=C(Nc1ccc(F)c(Cl)c1)c1cc(C2CCCCN2C(=O)CCCc2ccccc2)on1 (centres undefined) returned Vif-A3G inh 1.8% and IL-2 act -0.7.
`Cc1ccc(S(=O)(=O)CCSc2nc(C)cc(C)c2C#N)cc1` gave Vif-A3G inh -6.3%, Vif-APOBEC3F blk 0.8%, RGS12 GoLoco inh 5.1%, GCN5L2 inh -0.7%, IL-2 act -1.9 and PKM2 act 25.1µM*.
`Cc1nnc(SCc2nc3scc(-c4ccccc4)c3c(=O)[nH]2)s1` gave Vif-A3G inh -0.8%, Vif-APOBEC3F blk -1.7%, RGS12 GoLoco inh 53.7%, GCN5L2 inh -4.3%, IL-2 act -3.2 and PKM2 act 28.2µM*.
`O=C(OCC#Cc1c(COC(=O)c2ccccc2)nnn1Cc1ccccc1)c1ccccc1` gave Vif-A3G inh -5.6%, Vif-APOBEC3F blk 3.6%, RGS12 GoLoco inh 1.1%, GCN5L2 inh -10.6%, IL-2 act -0.8 and PKM2 act -0.1%.
Screening CCC(=O)NC1=C(Cl)C(=O)C(NC(=O)CC)=C(Cl)C1=O returned Vif-A3G inh -29.4%, Vif-APOBEC3F blk -1.2%, RGS12 GoLoco inh 1.26µM*, GCN5L2 inh 28.2µM*, IL-2 act 1.7 and PKM2 act -83.6%.
Screening O=C(Cn1sc2ccccc2c1=O)Nc1ccccc1 returned Vif-A3G inh -1.7%, Vif-APOBEC3F blk 0.9% and IL-2 act -4.5.
O=C(O)c1ccc(NC2=C(Cl)C(=O)c3ccccc3C2=O)cc1 was read as Vif-A3G inh 3.1%, Vif-APOBEC3F blk -5.9%, RGS12 GoLoco inh -14.0%, GCN5L2 inh -17.2%, IL-2 act -5.4 and PKM2 act 16.2%.
Screening Cc1ccc(S(=O)(=O)Cc2nc(-c3ccc(C(=O)NCc4ccccc4F)cc3)oc2C)cc1 returned Vif-A3G inh -2.6% and GCN5L2 inh 25.1µM*.
`CC(C)Cc1nc(N2CCN(C(=O)c3ccccc3)CC2)c(C#N)c2c1CCC2` gave Vif-A3G inh 7.9%, Vif-APOBEC3F blk -1.2%, RGS12 GoLoco inh 0.9%, GCN5L2 inh -18.5%, IL-2 act -2.1 and PKM2 act 0.2%.
`COc1ccc(N=Cc2c(O)n(-c3cccc(C)n3)c(=O)c3ccccc23)c(OC)c1` gave Vif-A3G inh inconclusive, Vif-APOBEC3F blk 10µM*, RGS12 GoLoco inh -4.7%, GCN5L2 inh -5.5%, IL-2 act inconclusive and PKM2 act 1.8%.
`Cc1ccc(-c2nnn(CC(=O)Nc3cccc4c3CCCC4)n2)o1` gave Vif-A3G inh -7.9%, Vif-APOBEC3F blk 0.0%, RGS12 GoLoco inh -1.3%, GCN5L2 inh -0.4%, IL-2 act 2.1 and PKM2 act 25.3%.
`Nc1nc(N2CCOCC2)cc(=O)[nH]1` gave Vif-A3G inh 0.4%, Vif-APOBEC3F blk -0.1%, RGS12 GoLoco inh 20µM*, GCN5L2 inh -28.3%, IL-2 act -0.8 and PKM2 act -1.7%.
Screening O=c1[nH]c(CN2CCN(c3ccccc3O)CC2)nc2scc(-c3ccccc3Cl)c12 returned Vif-A3G inh -6.2%, Vif-APOBEC3F blk -14.3%, RGS12 GoLoco inh 80.9%, GCN5L2 inh -4.3%, IL-2 act -1.9 and PKM2 act 20.0%.
`CC(C)NC(=S)N/N=C/c1sc(N2CCCCC2)nc1-c1cccs1` gave Vif-A3G inh inconclusive, Vif-APOBEC3F blk 11.2µM*, RGS12 GoLoco inh 132.6%, GCN5L2 inh -10.4%, IL-2 act 1.1 and PKM2 act -5.4%.
For C(=N\n1cnnc1)/c1cccn1-c1ccccc1 the results were Vif-A3G inh -1.0%, Vif-APOBEC3F blk -0.2%, RGS12 GoLoco inh 3.5%, GCN5L2 inh -6.9%, IL-2 act -1.3 and PKM2 act 28.2µM*.
For COc1cccc2c1C(=O)c1c(O)c3c(c(O)c1C2=O)C[C@](O)(C(=O)CO)C[C@@H]3O[C@H]1C[C@H](N)[C@@H](O)[C@H](C)O1 the results were RGS12 GoLoco inh -1.4% and GCN5L2 inh 11.1%.
Screening COc1ccc(Oc2ncc3nc(-c4cccs4)c(=O)n(CCC#N)c3n2)cc1 returned RGS12 GoLoco inh 1.0% and GCN5L2 inh -20.3%.
Screening C=CCSc1nc2sc3c(c2c(=O)n1CC)CCC3 returned Vif-A3G inh -3.5%, Vif-APOBEC3F blk 22.4µM*, GCN5L2 inh -9.8%, IL-2 act 0.1 and PKM2 act -4.1%.
For O=C1C=C(OCCF)CC(c2cccc([N+](=O)[O-])c2)O1 (centres undefined) the results were IL-2 act -0.3.
O=C(C1CCCN(Cc2ccccc2F)C1)N1CCCCC1 (centres undefined) was read as Vif-A3G inh -12.8%, Vif-APOBEC3F blk 10.8%, GCN5L2 inh -1.8% and IL-2 act -0.8.
Fc1ccc(N=c2ssnc2Cl)c(F)c1 was read as Vif-A3G inh 1.9%, Vif-APOBEC3F blk -12.5%, RGS12 GoLoco inh -11.3%, GCN5L2 inh 7.94µM*, IL-2 act -0.1 and PKM2 act -26.2%.
Screening Nc1c(C(=O)Nc2ccccc2F)sc2nc(Cc3ccccc3)cc(C(F)(F)F)c12 returned Vif-A3G inh -0.4%, Vif-APOBEC3F blk inconclusive, RGS12 GoLoco inh -25.5%, GCN5L2 inh -2.6%, IL-2 act 51.1* and PKM2 act -15.1%.
Screening CN(C)S(=O)(=O)c1cc(C(=O)NCc2ccccc2)c(Cl)cc1Cl returned Vif-A3G inh 1.2%, Vif-APOBEC3F blk 9.9%, RGS12 GoLoco inh 15.0%, GCN5L2 inh -19.5%, IL-2 act -0.7 and PKM2 act 2.3%.
`COc1ccc(CNC(=O)C2=CCN(S(=O)(=O)c3ccc(C)cc3)CC2)cc1` gave Vif-A3G inh -2.3%, Vif-APOBEC3F blk 5.1%, RGS12 GoLoco inh -1.6%, GCN5L2 inh -22.3%, IL-2 act 0.6 and PKM2 act 14.1µM*.
Screening CC(C)C[C@H]1C(=O)N2CCC[C@@H]2[C@]2(O)O[C@](NC(=O)[C@H]3C=C4c5cccc6[nH]c(Br)c(c56)C[C@H]4N(C)C3)(C(C)C)C(=O)N12 returned RGS12 GoLoco inh 10.8%[21.6 µM] and GCN5L2 inh 5.5%[21.4 µM].
